In PubChem BioAssay (EPA / NIEHS) one finds outcome and AC50 data, which are given here for 19 molecules.

Values joined by “and” are separate entries in the source; they are usually repeats but may differ in a detail not shown here. Identical values can stand only once. Inconclusive results are not listed. Active and inactive are the calls of the source. How the source made its calls, unless noted: active means hit-call score of the fitted dose curve at least 0.9, where 1 is the maximum; inconclusive means response in the unintended direction; inactive means score below 0.9.

Read-out in the first assay: not listed separately
As to the kind of experiment: BSK_4H_Eotaxin3: BioMAP Diversity Plus: 4H Assay for Eotaxin 3 Biomarker Activity (AID 2283000; active means hit-call score of the fitted dose curve at least 0.9, where 1 is the maximum; inactive means score below 0.9;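 further: CCL26 protein level quantified by ELISA in parallel with SRB cytotoxicity check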). The note with it: primary human endothelial cells (HUVEC); actives raise or lower the signal. The method in brief: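 ELISA quantitation of CCL26 (Eotaxin-3) protein from chemically dosed human vascular endothelial cells at 24 h; increases and decreases both scored relative to DMSO-treated baseline.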
As to `O=P(O)(O)OCCC(F)(F)C(F)(F)C(F)(F)C(F)(F)C(F)(F)C(F)(F)F`, the result was inactive. Consider `FC(F)(Br)C(F)(F)C(F)(F)C(F)(F)C(F)(F)C(F)(F)Br`, for which the result was inactive. As for `FC(F)(F)C(F)(F)C(F)(F)CI`, the outcome was inactive.

The target of the next assay is human Peroxisome Proliferator-activated Receptor alpha (PPARa), PPARA (gene 5465) (UniProt Q07869). In words: ATG_PPARa_TRANS: Attagene TRANS-FACTORIAL HepG2 Assay for human Peroxisome Proliferator-activated Receptor alpha (PPARa) (AID 2283001).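 On AC50: potency for gain of reporter signal over DMSO so agonist or activator.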
human Peroxisome Proliferator-activated Receptor alpha (PPARa), PPARA (gene 5465), sequence (Q07869 whole entry, looked up): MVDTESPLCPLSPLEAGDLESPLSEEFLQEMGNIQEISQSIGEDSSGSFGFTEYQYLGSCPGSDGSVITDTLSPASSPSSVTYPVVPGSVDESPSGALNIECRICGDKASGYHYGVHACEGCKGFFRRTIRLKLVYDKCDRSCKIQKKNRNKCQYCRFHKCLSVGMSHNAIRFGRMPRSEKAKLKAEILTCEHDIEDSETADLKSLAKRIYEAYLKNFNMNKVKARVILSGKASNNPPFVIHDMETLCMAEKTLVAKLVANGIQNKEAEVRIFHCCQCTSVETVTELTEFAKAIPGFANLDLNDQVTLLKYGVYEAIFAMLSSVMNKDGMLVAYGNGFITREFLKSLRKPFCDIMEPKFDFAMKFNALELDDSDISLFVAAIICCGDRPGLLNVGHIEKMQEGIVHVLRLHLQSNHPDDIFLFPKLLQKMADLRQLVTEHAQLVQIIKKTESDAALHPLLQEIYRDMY
Conditions: not given
A digest of the protocol: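 Transfected HepG2 cells treated with test chemical for 24 h. RNA isolated, reverse-transcribed with oligo(dT), PCR-amplified, FAM-labelled and HpaI-digested. Fragments sized by capillary electrophoresis; gain-of-signal fit relative to DMSO.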
Take `COC(=O)CCC(F)(F)C(F)(F)C(F)(F)C(F)(F)F`: the result was inactive. Consider `CC/C=C\CCOC(C)=O`, for which the outcome was inactive. As for `O=C(O)C(F)(F)C(F)(F)F`, the result was inactive. Regarding `FC(F)(F)C(F)(F)C(F)(F)C(F)(F)CCI`, the outcome was inactive.

With `O=C(CC(=O)C(F)(F)C(F)(F)F)C(F)(F)F`, the molecule was called inactive. On the same count and under the same terms, then `Nc1ccc(Oc2cccc(Oc3ccc(N)cc3)c2)cc1`, with “inactive”. With `FC(F)(F)C(F)(F)C(F)(F)C(F)(F)C(F)(F)C(F)(F)CCS`, the molecule was classed as inactive.

Take `CCCCCCS`: the molecule was classed as inactive.

As to `O=C(Cl)C(F)(F)C(F)(F)C(F)(F)C(F)(F)C(F)(F)C(F)(F)C(F)(F)C(F)(F)F`, the AC50 (in general, the midpoint of the concentration-response curve, whichever way the signal moves) is 10.3 µM (active). Take `O=C(O)C(F)(F)C(F)(F)C(F)(F)C(F)(F)C(F)(F)C(F)(F)C(F)(F)C(F)(F)Cl`: the AC50 was 20.2 µM (active) and 18.8 µM (active). As to `Cc1ccc(S(=O)(=O)NCl)cc1`, the molecule was called inactive. On to `FC(F)(F)C(F)(F)CNCC(F)(F)C(F)(F)F`, for which the molecule was called inactive. With `C=CC/C=C/C/C=C/C/C=C/C`, the outcome was inactive. In the case of `C1COCCN1`, the molecule was classed as inactive.

As to `CCO[Si](CCC(F)(F)C(F)(F)C(F)(F)C(F)(F)C(F)(F)C(F)(F)F)(OCC)OCC`, the call was inactive.

Regarding `O=C(O)C(F)(OC(F)(F)C(F)(OC(F)(F)C(F)(OC(F)(F)C(F)(F)C(F)(F)F)C(F)(F)F)C(F)(F)F)C(F)(F)F` (centres undefined), the outcome was inactive.
